# Active and inactive are the calls of the source.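 How the source made its calls: active means compound that made reporter-free parental cells show up as glowing objects under laser imaging, so likely a fluorescent false positive; inactive means the rest.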
# Experiment: Parental Cell Counter Screen Assay for Epigenetic Modulators
# Details: parental c127i cells, compound fluorescence imaging, 30 h
# Text: NIH Molecular Libraries Screening Centers Network [MLSCN] NIH Chemical Genomics Center [NCGC] MLSCN Grant: 1 X01 MH079860-01 Assay Provider: Elisabeth D. Martinez, University of Texas SW Medical Center NCGC Assay Overview: This assay is a counter screen for the Locus Derepression (LDR) assay (PubChem AID 597). The LDR assay detects the derepression of a GFP reporter that is stably integrated in a region of the genome of murine c127i mammary cells that is presumably silenced. Compounds that cause derepression of the locus to express GFP are identified by enumerating GFP positive cells using a laser-scanning microplate cytometer. […] Compounds active in the parental c127i cells are likely fluorescent.
# NCGC Assay Protocol Summary: Two hundred and fifty cells in 5 uL per well were dispensed into black, clear-bottom 1536-well plates. Twenty-three nL compound was transferred to the assay plate and cells were incubated 30 hours at 37 C. Medium was removed, cells were washed two times with PBS, and fluorescent cells were enumerated as objects between the sizes of 20 to 120 um width and depth using a laser-scanning microplate imager (Acumen Explorer Ex3, TTP Labtech).
smiles,measurement,value
CN1CSC(=S)N(C)C1,outcome,inactive
